The source of these data is PubChem BioAssay (NCI).

The panel holds about 83,000 compounds, 20% with a hit somewhere; the sample as a whole holds those more often.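 Note: values are percent growth. 100 is the growth of untreated cells, values between 100 and 0 indicate rising inhibition; between -100 and 0 indicates cell death.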 A number with no mark means an inactive call. Calls of active or inactive are those of the source. The calls were made as follows: active = growth percent below 10; inactive = the rest.

What all share (assay): NCI-60 one-dose screen, 48 h (100 = growth as untreated, 0 = no growth, -100 = all killed)
The subject of one test is RPMI-8226 leukemia. Conditions: 10 µM.
In the next test the test system is OVCAR-8 ovarian. The following applies: 10 µM unless noted.
For a further test, the system named is OVCAR-5 ovarian. The following applies: 10 µM unless noted.
Another test concerns OVCAR-4 ovarian. The following applies: 10 µM unless noted.
The test system of another test is SK-OV-3 ovarian. Conditions: 10 µM.
The next test has as its system IGROV1 ovarian. Conditions: 10 µM unless noted.
A further test relates to OVCAR-3 ovarian. The following applies: 10 µM unless noted.
The subject of another test is HS 578T breast. The following applies: 10 µM unless noted.
A further test has as its system NCI/ADR-RES ovarian. The following applies: 10 µM unless noted.
The subject of another test is T-47D breast. Conditions: 10 µM.
Another test concerns MDA-MB-435 melanoma. The following applies: 10 µM unless noted.
A further test concerns SW-620 colon. Conditions: 10 µM unless noted.
The subject of the next test is MCF7 breast. Conditions: 10 µM unless noted.
The subject of the next test is HCT-116 colon. Conditions: 10 µM unless noted.
For the next test, the system named is HCC-2998 colon. Conditions: 10 µM unless noted.
The next test relates to KM12 colon. The following applies: 10 µM unless noted.
In the next test the test system is BT-549 breast. The following applies: 10 µM unless noted.
The subject of the next test is SR leukemia. The following applies: 10 µM unless noted.

With `CC1=CN2C(=NC3=C(CCCC/C3=C\c3ccccc3)C2c2ccccc2)S1` (stereo not drawn), the growth in the test with RPMI-8226 leukemia is 112%; with OVCAR-8 ovarian, 102%; in the test with OVCAR-5 ovarian, 106%; with OVCAR-4 ovarian it was 95.8%; in the test with SK-OV-3 ovarian, 88.5%; in the test on IGROV1 ovarian, 97.9%. The growth with OVCAR-3 ovarian was 110%; with HS 578T breast, 92.8%; in the test on NCI/ADR-RES ovarian, 100%; in the test on T-47D breast, 91%; in the test with MDA-MB-435 melanoma, 99.6%; with SW-620 colon, 103%. In addition, the growth in the test with MCF7 breast is 94.6%; in the test with HCT-116 colon it was 97.6%; with HCC-2998 colon, 103%; in the test on KM12 colon, 100%.
`N#CC1=C(N)Oc2cc(N)ccc2C1c1ccc(F)cc1` (stereo not drawn): the growth with RPMI-8226 leukemia was 81.6%; in the test with OVCAR-8 ovarian it was 98.6%; with OVCAR-5 ovarian, 97.2%; in the test with OVCAR-4 ovarian it was 94.1%; in the test with SK-OV-3 ovarian, 85.2%; in the test with IGROV1 ovarian, 69.4%. In addition, the growth in the test with OVCAR-3 ovarian was 96.8%; with HS 578T breast, 81.4%; in the test on NCI/ADR-RES ovarian it was 44.9%; in the test with T-47D breast, 96.6%; in the test on BT-549 breast, 69.2%; in the test on MDA-MB-435 melanoma it was -21.9% (active). The growth with SW-620 colon was 46.8%; in the test on MCF7 breast, 64.1%; in the test with HCT-116 colon, 78.4%; with KM12 colon, 49.7%.
On to `CN(C)c1ccc(/C=C(\C#N)c2cc3ccccc3n2C)cc1`, for which the growth is 22% in the test on SR leukemia; 34.8% with OVCAR-8 ovarian; 38.5% in the test with OVCAR-5 ovarian; 40.3% with OVCAR-4 ovarian; 26.7% in the test with IGROV1 ovarian; -4.72% (active) with OVCAR-3 ovarian. Also, the growth was 20.9% with HS 578T breast; 7.61% (active) in the test with NCI/ADR-RES ovarian; 37.6% in the test with BT-549 breast; -26.9% (active) in the test with MDA-MB-435 melanoma; 21% in the test with SW-620 colon; 10.6% in the test with HCT-116 colon. Moreover, the growth was 20.1% in the test on HCC-2998 colon and 18.5% in the test with KM12 colon.
Turning to `Nc1ccccc1-c1n[nH]c(=O)[nH]c1=O`, the growth is 105% with RPMI-8226 leukemia; 105% in the test on OVCAR-8 ovarian; 109% in the test with OVCAR-5 ovarian; 94.3% with OVCAR-4 ovarian; 108% in the test on SK-OV-3 ovarian; 108% with IGROV1 ovarian. The growth in the test with OVCAR-3 ovarian is 118%; in the test with NCI/ADR-RES ovarian it was 102%; in the test on T-47D breast, 114%; with BT-549 breast it was 111%; with MDA-MB-435 melanoma, 100%; in the test with SW-620 colon it was 101%. The growth in the test on MCF7 breast was 102%; with HCT-116 colon, 93.3%; in the test with HCC-2998 colon, 101%; in the test on KM12 colon, 107%.
Turning to `O=C1C=CC(=O)N1CCCCCCCCCCN1C(=O)C=CC1=O`, the growth in the test on RPMI-8226 leukemia was 52.9%; in the test with OVCAR-8 ovarian it was 78.2%; in the test on OVCAR-5 ovarian, 103%; with OVCAR-4 ovarian, 102%; in the test on SK-OV-3 ovarian it was 126%; in the test with IGROV1 ovarian, 69.5%. Further, the growth in the test with OVCAR-3 ovarian is 38.2%; with HS 578T breast, 67.4%; with NCI/ADR-RES ovarian it was 73.1%; in the test with T-47D breast, 77.9%; in the test with BT-549 breast it was 101%; in the test with MDA-MB-435 melanoma, 68.6%. Besides, the growth in the test with SW-620 colon is 4.62% (active); in the test on MCF7 breast, 82.7%; in the test on HCT-116 colon, 32.9%; in the test with HCC-2998 colon, 90.7%; with KM12 colon, 86.2%.
`Nc1cc2[nH]c(=O)c3ccccc3c2cc1Br`: the growth with RPMI-8226 leukemia was 76.9%; in the test on OVCAR-8 ovarian, 77.6%; in the test with OVCAR-5 ovarian, 60.6%; with OVCAR-4 ovarian, 59.2%; with SK-OV-3 ovarian it was 87.9%; with IGROV1 ovarian it was 59.6%. The growth with OVCAR-3 ovarian was 72.1%; with HS 578T breast, 67%; in the test with NCI/ADR-RES ovarian, 81.7%; in the test on T-47D breast it was 20.6%; in the test with MDA-MB-435 melanoma, 95.3%; with SW-620 colon it was 82.9%. In addition, the figures for the growth in the test on HCT-116 colon, in the test on HCC-2998 colon and with KM12 colon were 77%, 69.5% and 78.9%, respectively.
`C=CCCCCCCCCC(=O)[O-].C=CCCCCCCCCC(=O)[O-].[Zn+2]`: the results for the growth with SR leukemia and in the test on T-47D breast were 91.1% and 112%, respectively.
For the compound `O=c1c2c(=NCCN3CCCC3)cc3c(=O)n(CCCN4CCOCC4)c(=O)c4c(-c5ccc(CN6CCCC6)cc5)cc(c(O)n1CCCN1CCOCC1)c2c4-3`, the growth in the test on SR leukemia was 3.49% (active); in the test on OVCAR-8 ovarian, -10.7% (active); with OVCAR-5 ovarian it was -34.6% (active); with OVCAR-4 ovarian, -50.7% (active); in the test with IGROV1 ovarian it was -25.4% (active); with OVCAR-3 ovarian, -22.5% (active). The growth was -0.981% (active) in the test with NCI/ADR-RES ovarian; -50.9% (active) in the test on BT-549 breast; -90.1% (active) in the test on MDA-MB-435 melanoma; -45.2% (active) in the test on SW-620 colon; -34.8% (active) in the test with MCF7 breast; -23.8% (active) in the test with HCT-116 colon. For the same compound, the growth in the test with HCC-2998 colon is -63.7% (active); with KM12 colon, -47.7% (active).
For `COc1ccc(-c2c3c(N)c4c(nc3nc3c2c(C)nn3-c2ccccc2)CCCCC4)cc1`, the growth is -4.18% (active) in the test with RPMI-8226 leukemia; 83.2% in the test with OVCAR-8 ovarian; 86.3% with OVCAR-5 ovarian; 67.8% in the test with OVCAR-4 ovarian; 85.6% with SK-OV-3 ovarian; 86.7% with IGROV1 ovarian. The growth in the test with OVCAR-3 ovarian was 72.6%; in the test with HS 578T breast, 101%; in the test with NCI/ADR-RES ovarian it was 86.9%; with T-47D breast, 61.2%; with MDA-MB-435 melanoma, 78.8%; with SW-620 colon, 83.5%. Further, the growth in the test with MCF7 breast was 62.8%; in the test on HCT-116 colon, 27.9%; in the test on HCC-2998 colon, 86.6%; in the test with KM12 colon, 84.2%.
With `O=[N+]([O-])c1cc2c(cc1Br)C1C(C3C2C(Cl)(Cl)C(Cl)=C(Cl)C3(Cl)Cl)C(Cl)(Cl)C(Cl)=C(Cl)C1(Cl)Cl` (stereo not drawn), the growth in the test with RPMI-8226 leukemia is 88.1%; in the test on OVCAR-8 ovarian, 97%; in the test with OVCAR-5 ovarian it was 102%; in the test on OVCAR-4 ovarian, 102%; with SK-OV-3 ovarian it was 101%; with IGROV1 ovarian it was 102%. Further, the growth is 95.6% with OVCAR-3 ovarian; 114% in the test on HS 578T breast; 94% in the test with NCI/ADR-RES ovarian; 90.8% with T-47D breast; 93.1% in the test with BT-549 breast; 103% in the test on MDA-MB-435 melanoma. For the same compound, the growth was 115% with SW-620 colon; 91.5% with MCF7 breast; 89.7% in the test with HCT-116 colon; 93.4% in the test with HCC-2998 colon; 106% in the test on KM12 colon.
